# Compound activity: PubChem BioAssay, Broad Institute
# The full list was thinned out, with hits kept by preference.
# PD-1 reverse act – reversal of PD-1 mediated T-cell inhibition. primary human CD4 T cells, PD-L1 beads, CellTiter-Glo 96 h. activation, % (concentration not given with the values). 29,000 tested, under 10 active. AID 2316; call rule not given here;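 further: 0% = median vehicle wells and 100% = positive control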
# STK33 kin inh – blocks human STK33 kinase activity | Q9BYT3 | ADP-Glo luminescence, MBP substrate | inhibition, % at 12.5 µM | 27,000 tested, 0.44% active | AID 2322; in the data active means inhibition above about 20%; inconclusive means no clear call, values can overlap the other calls
# Target sequence (Q9BYT3 whole entry, looked up): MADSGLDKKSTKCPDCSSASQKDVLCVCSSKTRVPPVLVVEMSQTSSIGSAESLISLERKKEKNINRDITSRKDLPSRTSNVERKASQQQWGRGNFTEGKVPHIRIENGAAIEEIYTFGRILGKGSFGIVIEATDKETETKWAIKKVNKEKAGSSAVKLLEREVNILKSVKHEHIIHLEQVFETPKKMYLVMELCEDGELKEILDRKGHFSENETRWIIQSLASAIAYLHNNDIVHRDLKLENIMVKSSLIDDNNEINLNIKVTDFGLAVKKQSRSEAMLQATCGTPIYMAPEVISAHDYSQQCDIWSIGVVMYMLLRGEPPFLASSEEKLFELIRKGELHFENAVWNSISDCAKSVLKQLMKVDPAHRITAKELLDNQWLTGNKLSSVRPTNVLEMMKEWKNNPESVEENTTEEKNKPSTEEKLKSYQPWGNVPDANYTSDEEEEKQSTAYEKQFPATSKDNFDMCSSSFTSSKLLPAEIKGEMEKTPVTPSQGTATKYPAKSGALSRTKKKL
# NOMO-1 viab – STK33 inhibitor candidate reducing NOMO-1 cell viability | NOMO-1 AML viability, CellTiter-Glo luminescence, 72 h | inhibition, % (concentration not given with the values) | 37,000 tested, 7.5% active | AID 2330; in the data active means inhibition above about 80%; inconclusive means no clear call, values can overlap the other calls
# * hit, by the source's call; ? = inconclusive; . = no result shown.
SMILES,PD-1 reverse act,STK33 kin inh,NOMO-1 viab
COc1ccc(CCNCc2cccnc2)cc1OC,.,-1.7,19.5
CC(=O)CC(c1ccc(Br)cc1)c1c(O)c2ccccc2oc1=O (centres undefined),.,-1.4,-15.3
C[C@@H]1CCOC(=O)C=CC=CC(=O)O[C@@H]2C[C@H]3O[C@@H]4C=C(CO)CC[C@]4(COC(=O)[C@H]1O)[C@]2(C)[C@]31CO1,0.1,-2.9,-1.5
COc1cc(CNCCc2c[nH]c3ccccc23)c([N+](=O)[O-])cc1OC,.,-2.1,5.5
CCN1C[C@]2(COC)[C@H](O)C[C@H](OC)[C@@]34[C@@H]5C[C@]6(O)[C@H](OC(=O)c7ccccc7)[C@@H]5[C@@](OC(C)=O)(C([C@H](OC)[C@H]23)[C@@H]14)[C@@H](O)[C@@H]6OC,4.3,-0.6,28.7
CC(=O)[C@H]1CC[C@H]2[C@@H]3CC[C@H]4C[C@H](O)CC[C@]4(C)[C@H]3CC[C@]12C,.,-12.3,39.6
COc1cc(C2=NC(O)C(=O)Nc3ccc(Cl)cc32)ccc1O (centres undefined),3.6,1.8,3.3
C=CC1C[N+]2([O-])CCC1CC2C(O)c1ccnc2ccccc12 (centres undefined),.,0.0,.
CC(/C=C/[C@@]1(C)[C@H](C)CCC(=O)[C@@H]1C)=C\Cc1c(O)c(Cl)c(C)c(C=O)c1O,-4.6,-1.7,111.8*
COc1ccccc1OCCCn1cc(C(=O)C(C)(C)C)c2ccccc21,-1.9,1.4,37.3
OC[C@H]1O[C@@H](n2cnc3cc(Cl)c(Cl)cc32)C(O)[C@H]1O (some centres undefined),4.5,10.1,86.9*
CC[C@@]1(O)C(=O)OCc2c1cc1n(c2=O)Cc2cc3c(O)cccc3nc2-1,.,2.1,119.3*
COC(=O)C12CC3CC(C(C)O)C1N(CCc1c2[nH]c2cc(OC)ccc12)C3 (centres undefined),.,-0.9,.
C/C=C(/C)C(=O)OC1CCN2CC=C(COC(=O)C(O)(C(C)O)C(C)(C)O)C12 (centres undefined),3.7,-0.7,3.9
CCOC(=O)C1C2c3ccccc3C(c3ccccc32)C1C(=O)OCC (centres undefined),-0.3,.,35.3
CC(C)(C)c1cc(C=C(C#N)C#N)cc(Br)c1O,0.4,4.6,57.3
CCN1C[C@]2(C)CC[C@H](OC)[C@@]34C2[C@H](O)C([C@@H]13)[C@@]1(OC)C[C@H](OC)[C@H]2C[C@@H]4[C@@H]1[C@H]2O,0.3,-0.4,3.6
C[C@@H]1C[C@@H]([C@H](O)CC2CC(=O)NC(=O)C2)C(=O)[C@@H](C)C1,.,-4.2,113.9*
CC1(C)C(=O)C=C[C@@]2(C)C1C(=O)C(=O)[C@]1(C)C2CC[C@@]2(C)[C@H](c3ccoc3)C[C@H]3O[C@]321 (some centres undefined),.,-8.2,107.9*
CN1C2C[C@H](OC(=O)[C@H](CO)c3ccccc3)C[C@H]1[C@@H](O)C2,.,2.3,-3.2
CC1=CC(=O)C2=C(C)C[C@H](O)[C@@H]3[C@H](OC(=O)[C@@H]3C)[C@@H]12,.,0.1,.
C[C@@H]1CN([C@@H](C)CO)C(=O)CCCn2cc(nn2)CO[C@@H]1CN(C)C(=O)Oc1cccc2ccccc12,.,2.8,.
N#CC(CCN1CCN(c2ccccc2)CC1)(c1ccccc1)c1ccccc1,0.5,.,55.3
CC(C)(CN)CNc1ccc([N+](=O)[O-])c2cccnc12,.,1.0,73.0
COc1ccc2c(c1)[C@]13CCCC[C@H]1[C@H](C2)N(C)CC3,.,-0.1,31.9
SMILES,PD-1 reverse act,STK33 kin inh,NOMO-1 viab
CC(=O)OC1CCC2(C)C(=CCC3C4CCC(=O)C4(C)CCC32)C1 (centres undefined),-0.4,0.6,9.8
C=CC(C)(C)[C@@]12C[C@H]3C(=O)N/C(=C\c4cnc[nH]4)C(=O)N3[C@@H]1Nc1ccccc12,-0.2,-5.8,2.6
NC1=C(C(=O)OCc2ccccc2)C2(C(=O)Nc3ccc(Br)cc32)C2=C(O1)C(=O)CCC2 (centres undefined),-1.6,.,45.0
CC(C)(C)NC[C@H](O)COc1cccc2[nH]c(C#N)cc12,8.8,-0.5,1.4
O=c1cc(O)c2ccccc2o1,0.7,-5.1,7.2
CC1=CC2/C=C(\C)CCC(O)C(O)/C=C/C(=O)C23C(=O)NC(CC(C)C)C3C1C (centres undefined),-36.9,0.2,121.3*
COC1=CC(=O)O[C@@H](CCc2ccccc2)C1,0.5,-2.8,12.1
C=C(CO)C(=O)O[C@H]1CC(=C)[C@@H]2C[C@H](O)C(=C)[C@@H]2[C@H]2OC(=O)C(=C)[C@@H]21,-3.8,4.8,120.8*
C[C@@H]1CN([C@@H](C)CO)C(=O)CCCn2cc(nn2)CO[C@@H]1CN(C)C(=O)Oc1ccc2ccccc2c1,.,3.4,.
C/C=C1/C[N+]2([O-])C3CC1C(CO)C2Cc1c3[nH]c2ccc(OC)cc12 (centres undefined),1.9,-2.3,14.7
O=C(CC[N+](=O)[O-])OC[C@H]1O[C@@H](O)[C@H](OC(=O)CC[N+](=O)[O-])[C@@H](OC(=O)CC[N+](=O)[O-])[C@@H]1OC(=O)CC[N+](=O)[O-],.,1.6,106.0*
COc1ccc2c(c1OC)C(=O)O[C@H]2[C@@H]1c2cc3c(cc2CCN1C)OCO3,.,1.1,24.8
O=C(/C=C/c1ccccc1)OCC1OC(OC2OC=CC3C(O)C4OC4(CO)C23)C(O)C(O)C1O (centres undefined),1.0,0.1,0.8
C[C@]12CC[C@H](O)C[C@H]1CCC1C2CC[C@]2(C)[C@@H](C3=CC(=O)OC3)[C@@H](O)C[C@]12O (some centres undefined),.,1.0,97.3*
C/C1=C/[C@@H](C)C/C=C/[C@H]2[C@@H]3O[C@]3(C)[C@@H](C)[C@H]3[C@H](Cc4c[nH]c5ccccc45)NC(=O)[C@]32C(=O)/C=C\C(=O)[C@@H]1O,.,4.9,.
O=C1NC(=O)C(=Cc2cn(Cc3ccccc3)c3ccccc23)C(=O)N1,-2.3,.,125.6*
CCCCn1c(=O)c(C(=O)NCc2ccccn2)c(O)c2ccccc21,.,5.0,66.3
CC(C)[C@H]1C(=O)O[C@H](C(C)C)C(=O)N(C)[C@@H](C(C)C)C(=O)O[C@H](C(C)C)C(=O)N(C)[C@@H](C(C)C)C(=O)O[C@H](C(C)C)C(=O)N1C,-0.4,-2.6,118.9*
O=C1C=C2C=C[C@@H]3C[C@@]2(O1)[C@H]1CCCCN31,.,2.6,90.5*
N#CC(C#N)=Cc1cc(O)c(O)c(O)c1,0.2,4.3,45.4
C/C=C\C(=O)O[C@@H]1C[C@H]2O[C@@H]3C=C(C)C(=O)C[C@]3(C)[C@]1(C)[C@]21CO1,-8.6,1.2,122.1*
COc1ccc(OC)c(NC(=S)NCCc2cnc[nH]2)c1,3.4,-2.2,38.0
C=C1[C@@]23C(=O)O[C@H](C)[C@]24O[C@@]2(C(=C)[C@]5(C=CC(=O)OC5(C)C)CC[C@]32C)[C@H](O)[C@@]1(C)OC4=O,-1.7,-5.1,8.6
CN1CCN(CC(=O)Nc2ccc(Br)cc2C(=O)c2ccccc2)CC1,-1.7,0.1,53.0
